Results: PubChem BioAssay (NCI)
Compounds without any hit were thinned out: in the full panel of roughly 83,000, 20% have a hit.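 For each line, cells grew in 96-well plates with the test compound present at a single concentration for 48 hours.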

Key:
Experiment in all cases: NCI-60 one-dose screen, 48 h (100 = growth as untreated, 0 = no growth, -100 = all killed); active means growth percent below 10; inactive means the rest
[1] = test system: SR leukemia; settings: 10 µM unless noted
[2] = test system: RPMI-8226 leukemia; settings: 10 µM unless noted
[3] = test system: OVCAR-8 ovarian; settings: 10 µM unless noted
[4] = test system: OVCAR-5 ovarian; settings: 10 µM unless noted
[5] = test system: OVCAR-4 ovarian; settings: 10 µM
[6] = test system: IGROV1 ovarian; settings: 10 µM unless noted
[7] = test system: OVCAR-3 ovarian; settings: 10 µM unless noted
[8] = test system: HS 578T breast; settings: 10 µM unless noted
[9] = test system: NCI/ADR-RES ovarian; settings: 10 µM unless noted
[10] = test system: T-47D breast; settings: 10 µM unless noted
[11] = test system: BT-549 breast; settings: 10 µM unless noted
[12] = test system: MDA-MB-435 melanoma; settings: 10 µM unless noted
[13] = test system: SW-620 colon; settings: 10 µM unless noted
[14] = test system: MCF7 breast; settings: 10 µM unless noted
[15] = test system: HCC-2998 colon; settings: 10 µM unless noted
[16] = test system: KM12 colon; settings: 10 µM unless noted
[17] = test system: HCT-116 colon; settings: 10 µM unless noted

Measured: growth

COc1ccc(/C=C2\N=C(Nc3ccccc3)N(NC(=O)c3ccccn3)C2=O)cc1
inactive: [1] 95.2% | [2] 88.2% | [3] 100% | [4] 122% | [5] 90% | [6] 95.7% | [7] 105% | [8] 95.3% | [9] 97% | [10] 63.6% | [11] 94.1% | [12] 98.7% | [13] 102% | [14] 87.5% | [15] 105% | [16] 96.1%

O=C1COCCN1c1ccc(Nc2nc(Cl)nc(N3CCOCC3)n2)cc1
inactive: [1] 88.9% | [2] 98.9% | [3] 97.9% | [4] 88.3% | [5] 102% | [6] 103% | [7] 103% | [8] 104% | [9] 97.6% | [10] 88.5% | [11] 97.1% | [12] 99.5% | [14] 85.5% | [17] 101% | [15] 89.1% | [16] 93.8%

CCOC(=O)c1nn(C2CCCCO2)c2ccc(NC(=O)Cn3nnc4ccccc43)cc12 (stereo unspecified)
inactive: [1] 97.6% | [2] 107% | [3] 101% | [4] 97.7% | [5] 104% | [7] 110% | [8] 99.4% | [9] 104% | [10] 85.5% | [11] 96% | [12] 110% | [13] 105% | [14] 99.5% | [17] 88.6% | [15] 111% | [16] 104%

O=C(Nc1ccc(CN2CCOCC2)c(C(F)(F)F)c1)c1nc2ccc3[nH]ncc3c2c2c1CCCC2
inactive: [1] 95.8% | [2] 83.3% | [3] 93.5% | [4] 104% | [5] 91% | [6] 95.8% | [7] 102% | [8] 95.7% | [9] 96.3% | [10] 62.6% | [11] 136% | [12] 96.6% | [13] 99.4% | [17] 79.4% | [15] 116% | [16] 83.9%

C[n+]1c2ccccc2nc2c(N)cc(N)cc21
inactive: [1] 38.3% | [2] 80.2% | [3] 41.6% | [4] 101% | [5] 72.5% | [6] 70.1% | [7] 15.2% | [8] 55.5% | [9] 92.9% | [10] 54.2% | [11] 46% | [12] 126% | [17] 78.2% | [15] 92.4% | [16] 63.8%

CCOC(=O)c1nn(C2CCCCO2)c2ccc(NC(=O)CSc3nc4ccccc4c(=O)[nH]3)cc12 (stereo unspecified)
inactive: [1] 113% | [2] 101% | [3] 98.1% | [4] 115% | [5] 100% | [6] 101% | [7] 106% | [8] 51.6% | [9] 107% | [10] 99.1% | [11] 89.6% | [12] 107% | [13] 105% | [14] 92.1% | [15] 115%

CCN(CC)CC(C)Nc1ccc(C)c2sc3ccccc3c(=O)c12 (stereo unspecified)
inactive: [1] 33.4% | [2] 11% | [3] 64.2% | [4] 68.9% | [5] 75.9% | [6] 19.1% | [7] 77.5% | [9] 68.7% | [10] 53.6% | [11] 82.3% | [12] 59.1% | [13] 55.8% | [14] 32.6% | [17] 34.6% | [15] 45.9% | [16] 55%

COc1ccc(-c2ccc(NNC(=O)c3ccc(F)cc3)nn2)cc1OC
inactive: [1] 51% | [2] 70.7% | [3] 66.8% | [4] 50.3% | [5] 81.8% | [6] 22.1% | [7] 78.6% | [8] 41.1% | [9] 65.4% | [10] 20% | [12] 83.2% | [13] 75.1% | [14] 51.1% | [17] 66.2% | [15] 90.5% | [16] 92.3%
